# Reference: PubChem BioAssay (NCI)
# About 79,000 compounds went through this panel and 15% of them were active in at least one assay; those are over-represented in the sample as a whole. Active and inactive are the calls of the source. Rule as the data show it: active = growth inhibition above about 70%; inactive = the rest.
# Test: NCI Yeast Anticancer Drug Screen. Data for the cln2 rad14 strain (AID 165);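 also: 0% = growth equal to vehicle treated cultures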
# Details: S. cerevisiae cln2 rad14 strain, at 50.0 µM, stronger effect = higher value
# Method: Growth inhibition of yeast strains with defined genetic alterations is measured as a screen for potential anti-cancer activity. Selected strains with alterations in DNA damage repair or cell cycle control were exposed to compounds and growth inhibition was measured relative to vehicle treated controls. The strain used in this assay is cln2 rad14
row,SMILES,growth inhibition
1,Cc1csc(NNC(=O)Nc2ccccc2)n1,18.4% (inactive)
2,CC(=O)OCC1OC(n2ccc(=O)[nH]c2=O)C(NC(=O)C(F)(F)F)C(OC(C)=O)C1OC(C)=O (stereo not given),-11.2% (inactive)
3,NC1=NC(=O)C(CC(=O)Nc2ccc(Cl)cc2Cl)S1 (stereo not given),3.3% (inactive)
4,O=c1[nH]n(CCc2ccccc2CCl)c2ccc([N+](=O)[O-])cc12,9.45% (inactive)
5,CC(=O)[O-].O=S(=O)(Nc1ncccn1)c1ccc(N=Cc2ccccc2O)cc1.O=S(=O)(Nc1ncccn1)c1ccc(N=Cc2ccccc2O)cc1.[Co+2],27.7% (inactive)
6,O=C(OCC1CCCO1)c1ccccc1 (stereo not given),-18.4% (inactive)
7,COc1cc(C)c2cc(C)cc(C)c2n1,-17.9% (inactive)
8,CCOC(=O)c1c(C)c2c(n1C)CC/C(=C/NCCc1ccccc1)C2=O,29.8% (inactive)
9,CCOC(=O)Cc1c(C)cc(C)cc1C,3.35% (inactive)
10,CC1(C)CCCc2c(-c3ccccc3)cc3c4[nH]c5ccccc5c4cc[n+]3c21,3.65% (inactive)
11,CCCCCC/C=C/C(N)=O,12.1% (inactive)
12,[Cl-].[Dy+3].[O-]/N=C(\c1ccccc1)c1ccccn1.[O-]/N=C(\c1ccccc1)c1ccccn1.[O-]/N=C(\c1ccccc1)c1ccccn1,12.2% (inactive)
13,O=C1c2cc3ccccc3cc2NC(O)c2cccn21 (stereo not given),27.4% (inactive)
14,CCC(C)CC(O)CC(C)C (stereo not given),12.7% (inactive)
15,CC(=O)c1ccc(NC(N)=O)cc1,-8.1% (inactive)
16,OCCCCN(CCO)CCCCO,-12.4% (inactive)
17,CC(=O)C(C(C)=O)C(C(C)=O)C(C)=O.[Cu],-10.4% (inactive)
18,C[S+](C)CCOC(=O)C(=[N+]=[N-])c1ccc([N+](=O)[O-])cc1,25.8% (inactive)
19,[O-][n+]1c2ccccc2nn1-c1ccccc1,-21.4% (inactive)
20,CN(C)c1ccccc1C(=O)N/N=C/c1ccc(F)cc1,-13.8% (inactive)

row,SMILES,growth inhibition
1,CC(O)CNC(=O)C(C)Oc1ccc(OCC2CCCCC2)cc1 (stereo not given),-9.7% (inactive)
2,CCC(CC)NNC(CC)CC,5.35% (inactive)
3,NC(=O)C(c1ccccc1)c1ccnc2ccccc12 (stereo not given),8.05% (inactive)
4,CC(=O)O[C@H]1CC(C)(C)C(=C=C/C(C)=C/C=C/C=C/C=C(C)/C=C2C=C(/C=C/[C@@]34O[C@]3(C)C[C@@H](O)CC4(C)C)C(=O)O/2)[C@](C)(O)C1,6.2% (inactive)
5,CC1=NN(c2ccccc2)C(=O)/C1=C\c1ccccc1,10.1% (inactive)
6,FC12CCC(c3ccccc3)(CC1)CC2,-30.1% (inactive)
7,Cc1ccc(NC(=O)c2cc3c(cc2Cl)Sc2nccn2S3(=O)=O)cc1,-25.9% (inactive)
8,CCOC(=O)c1cn2ccccc2c1C(=O)OCC,-23.2% (inactive)
9,O=NN(CCCl)C(=O)/N=N/C(=O)N(CCCl)N=O,15.2% (inactive)
10,O=C(Nc1ncccn1)c1ccc(Cl)cc1Cl,-21.5% (inactive)
11,S=C1N(/N=C/c2c3ccccc3cc3ccccc23)C(=Nc2ccccc2)C(=Nc2ccccc2)N1c1ccccc1,24.9% (inactive)
12,CCOC(=O)CC1(C)c2nc(NC(C)=O)sc2Cc2sc(NC(C)=O)nc21,-26.6% (inactive)
13,O=C1Cc2nc3ccccc3nc2CC(=O)c2ccccc21,-19.9% (inactive)
14,O=c1[nH]cnc2nc(N3CCN(c4ccccc4)CC3)sc12,-40.7% (inactive)
15,N#CC(CCc1ccccc1)(c1ccccc1)c1ccccc1,-45.5% (inactive)
16,C=Cc1c2ccccc2cc2c1ccc1ccccc12,87.2% (active)
17,CC(C)(C)NC1=C([N+](=O)[O-])CCCC1,-19.6% (inactive)
18,O=C(N=Nc1c(O)[nH]c2ccccc12)c1ccncc1,-19.4% (inactive)
19,CC(=O)C1C(=O)C(=O)N(Cc2ccccc2)C1=O (stereo not given),-19.3% (inactive)
20,C=CCn1c(SC)nc2c(c1=O)CCCC2,-14.3% (inactive)
